± gives the standard deviation.
Legend:
Test in all cases: peptide microarray binding signal (635 nm), min-max normalized on array (fraction of array maximum); higher = stronger binding
Details in all cases: peptide region: H3 1-13
[1] = target: T1, HaloTag-ATRX ADD domain (163-292)
T1 chain: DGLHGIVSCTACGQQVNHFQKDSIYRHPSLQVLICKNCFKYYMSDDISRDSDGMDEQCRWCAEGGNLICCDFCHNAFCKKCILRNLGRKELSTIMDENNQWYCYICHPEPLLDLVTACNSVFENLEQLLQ
Description: (§1)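 Histone 13-mer peptides were synthesized as cellulose conjugates with a C-terminal 20-atom PEG linker and printed in triplicate on nitrocellulose. The sequence given is the unmodified backbone; PTMs (Kme1/2/3, Kac, Sph/Tph, Rme/Rme2a/Rme2s, Rcit) are listed in the label and the 'peptide modifications' condition. Slides were probed at 4 °C for 1 h with biotin-labelled (HQ)5-HaloTag reader fusions (ATRX-ADD, ING2-PHD) then streptavidin-Alexa647, or with rabbit histone antibodies then anti-rabbit Alexa647. The mean 635 nm signal of the triplicate spots was scaled 0-1 between the lowest and highest values on each array.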

[2] = target: HaloTag-ING2 PHD (mouse Ing2 200-280)
Description: as §1

[3] = target: anti-H3K4me3 antibody ab8580
Description: as §1

[4] = target: anti-H3K9me3 antibody ab8898
Description: as §1

[5] = peptide modifications: H3R2cit H3K9me2, binder concentration: 1:2,000 dilution
[6] = peptide modifications: H3R2cit H3K9me2, binder concentration: 1:10,000 dilution
[7] = peptide modifications: H3K9me3 H3S10ph, binder concentration: 1:2,000 dilution
[8] = peptide modifications: H3K9me3 H3S10ph, binder concentration: 1:10,000 dilution
[9] = peptide modifications: H3R2cit H3K4ac, binder concentration: 1:2,000 dilution
[10] = peptide modifications: H3R2cit H3K4ac, binder concentration: 1:10,000 dilution
[11] = peptide modifications: H3R2cit H3K9ac, binder concentration: 1:2,000 dilution
[12] = peptide modifications: H3R2cit H3K9ac, binder concentration: 1:10,000 dilution
[13] = peptide modifications: H3R2cit H3K4me2, binder concentration: 1:2,000 dilution
[14] = peptide modifications: H3R2cit H3K4me2, binder concentration: 1:10,000 dilution
[15] = peptide modifications: H3K9me3, binder concentration: 1:2,000 dilution
[16] = peptide modifications: H3K9me3, binder concentration: 1:10,000 dilution
[17] = peptide modifications: H3R2cit H3K9me1, binder concentration: 1:2,000 dilution
[18] = peptide modifications: H3R2cit H3K9me1, binder concentration: 1:10,000 dilution
[19] = peptide modifications: H3K9me2 H3S10ph, binder concentration: 1:2,000 dilution
[20] = peptide modifications: H3K9me2 H3S10ph, binder concentration: 1:10,000 dilution
[21] = peptide modifications: H3R2cit H3K4me3, binder concentration: 1:2,000 dilution
[22] = peptide modifications: H3R2cit H3K4me3, binder concentration: 1:10,000 dilution
[23] = peptide modifications: H3R2cit H3K4me1, binder concentration: 1:2,000 dilution
[24] = peptide modifications: H3R2cit H3K4me1, binder concentration: 1:10,000 dilution

B1: H3 1-13 A Rcit T K Q T A R Kme2 S T G G (peptide)
chain: ARTKQTARKSTGG
peptide microarray binding signal ([1]; peptide modifications: H3R2cit H3K9me2, binder concentration: 50 nM): 0.0526 ± 0.0021
peptide microarray binding signal ([1]; peptide modifications: H3R2cit H3K9me2, binder concentration: 500 nM): 0.112 ± 0.0057
peptide microarray binding signal ([2]; peptide modifications: H3R2cit H3K9me2, binder concentration: 10 nM): 0.0306 ± 0.0059
peptide microarray binding signal ([2]; peptide modifications: H3R2cit H3K9me2, binder concentration: 100 nM): 0.056 ± 0.011
peptide microarray binding signal [3, 5]: 0.0151 ± 0.001
peptide microarray binding signal [3, 6]: 0.013 ± 0.0011
peptide microarray binding signal [4, 5]: 0.0265 ± 0.0012
peptide microarray binding signal [4, 6]: 0.00986 ± 0.00045

B2: H3 1-13 A R T K Q T A R Kme3 Sph T G G (peptide)
chain: ARTKQTARKSTGG
peptide microarray binding signal ([1]; peptide modifications: H3K9me3 H3S10ph, binder concentration: 50 nM): 0.188 ± 0.014
peptide microarray binding signal ([1]; peptide modifications: H3K9me3 H3S10ph, binder concentration: 500 nM): 0.207 ± 0.011
peptide microarray binding signal ([2]; peptide modifications: H3K9me3 H3S10ph, binder concentration: 10 nM): 0.00597 ± 0.00034
peptide microarray binding signal ([2]; peptide modifications: H3K9me3 H3S10ph, binder concentration: 100 nM): 0.0173 ± 0.0046
peptide microarray binding signal [3, 7]: 0.00283 ± 0.001
peptide microarray binding signal [3, 8]: 0.000913 ± 0.00014
peptide microarray binding signal [4, 7]: 0.085 ± 0.021
peptide microarray binding signal [4, 8]: 0.049 ± 0.01

B3: H3 1-13 A Rcit T Kac Q T A R K S T G G (peptide)
chain: ARTKQTARKSTGG
peptide microarray binding signal ([1]; peptide modifications: H3R2cit H3K4ac, binder concentration: 50 nM): 0.0109 ± 0.00013
peptide microarray binding signal ([1]; peptide modifications: H3R2cit H3K4ac, binder concentration: 500 nM): 0.045 ± 0.0051
peptide microarray binding signal ([2]; peptide modifications: H3R2cit H3K4ac, binder concentration: 10 nM): 0.0563 ± 0.014
peptide microarray binding signal ([2]; peptide modifications: H3R2cit H3K4ac, binder concentration: 100 nM): 0.125 ± 0.011
peptide microarray binding signal [3, 9]: 0.00725 ± 0.0029
peptide microarray binding signal [3, 10]: 0.00656 ± 0.0011
peptide microarray binding signal [4, 9]: 0.00782 ± 0.0003
peptide microarray binding signal [4, 10]: 0.0049 ± 0.00038

B4: H3 1-13 A Rcit T K Q T A R Kac S T G G (peptide)
chain: ARTKQTARKSTGG
peptide microarray binding signal ([1]; peptide modifications: H3R2cit H3K9ac, binder concentration: 50 nM): 0.0152 ± 0.00082
peptide microarray binding signal ([1]; peptide modifications: H3R2cit H3K9ac, binder concentration: 500 nM): 0.0454 ± 0.005
peptide microarray binding signal ([2]; peptide modifications: H3R2cit H3K9ac, binder concentration: 10 nM): 0.0489 ± 0.0051
peptide microarray binding signal ([2]; peptide modifications: H3R2cit H3K9ac, binder concentration: 100 nM): 0.0881 ± 0.024
peptide microarray binding signal [3, 11]: 0.0231 ± 0.0037
peptide microarray binding signal [3, 12]: 0.0127 ± 0.00061
peptide microarray binding signal [4, 11]: 0.00818 ± 0.001
peptide microarray binding signal [4, 12]: 0.00502 ± 0.00055

B5: H3 1-13 A Rcit T Kme2 Q T A R K S T G G (peptide)
chain: ARTKQTARKSTGG
peptide microarray binding signal ([1]; peptide modifications: H3R2cit H3K4me2, binder concentration: 50 nM): 0.00959 ± 0.00044
peptide microarray binding signal ([1]; peptide modifications: H3R2cit H3K4me2, binder concentration: 500 nM): 0.0222 ± 0.0016
peptide microarray binding signal ([2]; peptide modifications: H3R2cit H3K4me2, binder concentration: 10 nM): 0.0839 ± 0.0012
peptide microarray binding signal ([2]; peptide modifications: H3R2cit H3K4me2, binder concentration: 100 nM): 0.149 ± 0.043
peptide microarray binding signal [3, 13]: 0.126 ± 0.023
peptide microarray binding signal [3, 14]: 0.128 ± 0.017
peptide microarray binding signal [4, 13]: 0.00533 ± 0.00032
peptide microarray binding signal [4, 14]: 0.00352 ± 0.00019

B6: H3 1-13 A R T K Q T A R Kme3 S T G G (peptide)
chain: ARTKQTARKSTGG
peptide microarray binding signal ([1]; peptide modifications: H3K9me3, binder concentration: 50 nM): 0.422 ± 0.025
peptide microarray binding signal ([1]; peptide modifications: H3K9me3, binder concentration: 500 nM): 0.417 ± 0.049
peptide microarray binding signal ([2]; peptide modifications: H3K9me3, binder concentration: 10 nM): 0.0205 ± 0.0055
peptide microarray binding signal ([2]; peptide modifications: H3K9me3, binder concentration: 100 nM): 0.0183 ± 0.0029
peptide microarray binding signal [3, 15]: 0.0544 ± 0.038
peptide microarray binding signal [3, 16]: 0.0262 ± 0.0086
peptide microarray binding signal [4, 15]: 0.228 ± 0.047
peptide microarray binding signal [4, 16]: 0.169 ± 0.11

B7: H3 1-13 A Rcit T K Q T A R Kme S T G G (peptide)
chain: ARTKQTARKSTGG
peptide microarray binding signal ([1]; peptide modifications: H3R2cit H3K9me1, binder concentration: 50 nM): 0.0233 ± 0.0034
peptide microarray binding signal ([1]; peptide modifications: H3R2cit H3K9me1, binder concentration: 500 nM): 0.0804 ± 0.019
peptide microarray binding signal ([2]; peptide modifications: H3R2cit H3K9me1, binder concentration: 10 nM): 0.0313 ± 0.0068
peptide microarray binding signal ([2]; peptide modifications: H3R2cit H3K9me1, binder concentration: 100 nM): 0.0512 ± 0.0034
peptide microarray binding signal [3, 17]: 0.00831 ± 0.0015
peptide microarray binding signal [3, 18]: 0.0097 ± 0.00085
peptide microarray binding signal [4, 17]: 0.0064 ± 0.00042
peptide microarray binding signal [4, 18]: 0.00375 ± 0.00014

B8: H3 1-13 A R T K Q T A R Kme2 Sph T G G (peptide)
chain: ARTKQTARKSTGG
peptide microarray binding signal ([1]; peptide modifications: H3K9me2 H3S10ph, binder concentration: 50 nM): 0.0356 ± 0.0038
peptide microarray binding signal ([1]; peptide modifications: H3K9me2 H3S10ph, binder concentration: 500 nM): 0.0593 ± 0.0025
peptide microarray binding signal ([2]; peptide modifications: H3K9me2 H3S10ph, binder concentration: 10 nM): 0.00615 ± 8.7e-05
peptide microarray binding signal ([2]; peptide modifications: H3K9me2 H3S10ph, binder concentration: 100 nM): 0.0145 ± 0.0016
peptide microarray binding signal [3, 19]: 0.00119 ± 1.7e-05
peptide microarray binding signal [3, 20]: 0.000456 ± 3.6e-05
peptide microarray binding signal [4, 19]: 0.0144 ± 0.0017
peptide microarray binding signal [4, 20]: 0.00375 ± 0.00021

B9: H3 1-13 A Rcit T Kme3 Q T A R K S T G G (peptide)
chain: ARTKQTARKSTGG
peptide microarray binding signal ([1]; peptide modifications: H3R2cit H3K4me3, binder concentration: 50 nM): 0.0156 ± 0.00085
peptide microarray binding signal ([1]; peptide modifications: H3R2cit H3K4me3, binder concentration: 500 nM): 0.0357 ± 0.0095
peptide microarray binding signal ([2]; peptide modifications: H3R2cit H3K4me3, binder concentration: 10 nM): 0.131 ± 0.042
peptide microarray binding signal ([2]; peptide modifications: H3R2cit H3K4me3, binder concentration: 100 nM): 0.19 ± 0.089
peptide microarray binding signal [3, 21]: 0.476 ± 0.19
peptide microarray binding signal [3, 22]: 0.28 ± 0.066
peptide microarray binding signal [4, 21]: 0.0852 ± 0.028
peptide microarray binding signal [4, 22]: 0.0601 ± 0.039

B10: H3 1-13 A Rcit T Kme Q T A R K S T G G (peptide)
chain: ARTKQTARKSTGG
peptide microarray binding signal ([1]; peptide modifications: H3R2cit H3K4me1, binder concentration: 50 nM): 0.00831 ± 0.00021
peptide microarray binding signal ([1]; peptide modifications: H3R2cit H3K4me1, binder concentration: 500 nM): 0.0204 ± 0.0024
peptide microarray binding signal ([2]; peptide modifications: H3R2cit H3K4me1, binder concentration: 10 nM): 0.0217 ± 0.0012
peptide microarray binding signal ([2]; peptide modifications: H3R2cit H3K4me1, binder concentration: 100 nM): 0.148 ± 0.015
peptide microarray binding signal [3, 23]: 0.0371 ± 0.0013
peptide microarray binding signal [3, 24]: 0.02 ± 0.0022
peptide microarray binding signal [4, 23]: 0.00468 ± 0.0004
peptide microarray binding signal [4, 24]: 0.00202 ± 3.2e-05

— the supplement of paper PMC4022240
